A short description of assay [1]: potentiators of IFN-gamma STAT1 reporter activity – cell-based, HTS, luciferase reporter, confirmation (AID 1262;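 active means activation above a set limit carried over from the earlier primary STAT1 screen, cut at about 140% in these data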;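 further: simple ratio to median IFN-gamma plus DMSO wells so 0% means no light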). The note with it: NIH 3T3 STAT1-luciferase reporter, IFN-gamma potentiation, luminescence; at 5.7 µM; stronger effect = higher value; 100% = IFN-gamma EC80 alone, no compound. (In a reporter assay the amount or activity of a reporter protein is the signal.)
The nature of assay [2]: enhancement of NF-kB transcriptional signalling – cell-based, HEK293T, luciferase luminescence, TNF-alpha, counter-screen for STAT1 activator project (AID 1306).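 Further: TNF-alpha given at a submaximal dose yielding about 80% of full reporter signal; values are well signal over median control so 100% means no change and 0% no light.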 The note with it: HEK293T NF-kB luciferase reporter, TNF-alpha stimulated, at 5.7 µM, stronger effect = higher value, 100% = TNF-alpha with vehicle only. For orientation: The purpose of a counterscreen is to sort out artefacts and off-target activity.

The target of assay [3] is Signal transducer and activator of transcription 3 (Homo sapiens) (UniProt P40763). The experiment in a line: enhancers of IL-6 STAT3 transcription – U3A cells, luciferase, luminescence, counter-screen for STAT1 activator project, confirmation (AID 1316;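 active means activation above the solvent-only control well mean plus 3 SD, set per plate batch, cut at about 110% in these data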;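 further: 0% = no luminescence and 100% = median IL-6 plus DMSO wells; higher means more STAT3 reporter activation so hits are non-selective activators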). The note with it: U3A cells STAT3-luciferase reporter, IL-6, luminescence; at 5.7 µM; stronger effect = higher value; 100 = IL-6 alone, no compound effect; cells lack STAT1.

Assay [4] concerns the target Oxysterols receptor LXR-beta (Homo sapiens) (UniProt P55055). The experiment in a line: nonspecific reporter activation via LXR – cell-based, luminescence, HEK293, H. contortus campaign, counter-screen for hcDAF-12 agonist project, confirmation (AID 743027;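 active means mean percent activation of the reporter above a cutoff set as the average over tested compounds plus their standard deviation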). The note with it: HEK293 Gal4-LXR tk-luc reporter, 24 h, at 6.8 µM, stronger effect = higher value, normalized: DMSO 0%, positive control 100%.

Assay [5] deals with Nuclear hormone receptor DAF-12 (Haemonchus contortus). Put plainly: hcDAF-12 luciferase reporter activation, retest – cell-based, luminescence, HEK293, lit1-tk-luc, triplicate, confirmation (AID 743032;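 active means mean activation across triplicate tests above the threshold derived from the earlier primary screen, cut at about 5.5% in these data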;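 further: 0% = DMSO only wells and 100% = 3 µM Δ7-dafachronic acid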). The conditions noted are these: HEK293 hcDAF-12 lit1-tk-luc reporter, at 6.8 µM, stronger effect = higher value, % of Δ7-dafachronic acid response.
Assay [6] relates to DAF-12 nuclear receptor (Heterodera glycines), GAL4-LBD fusion. Put plainly: hgDAF-12 GAL4 fusion reporter activation, retest – cell-based, luminescence, HEK293, GAL4-LBD fusion, confirmation (AID 743050;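 active means mean activation over triplicate wells above the hit cutoff derived from the earlier primary screen, cut at about 11% in these data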;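 further: 0% = DMSO low control and 100% = 2 mM sodium butyrate high control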). The conditions noted are these: HEK293 GAL4-hgDAF12 luciferase reporter, agonist mode; at 6.8 µM; stronger effect = higher value; percent of butyrate response.
For assay [7], the target named is Oxysterols receptor LXR-beta (Homo sapiens) (UniProt P55055). The experiment in a line: nonspecific reporter activation via LXR – cell-based, luminescence, HEK293, H. glycines campaign, counter-screen for hgDAF-12 agonist project, confirmation (AID 743051;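 active means mean activation of the triplicate above a set limit carried over from the primary screen, none filed active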). The note with it: HEK293 Gal4-LXR luciferase reporter, 24 h; at 6.8 µM; stronger effect = higher value.
Assay [8] can be described thus: reduced OD of T4-infected AddAB+ E. coli – absorbance, E. coli V3065, T4 phage, triplicate, AddAB inhibitor project, confirmation (AID 488942;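 active means mean inhibition above a set limit taken from the earlier primary screen, cut at about 13% in these data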;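 further: higher means less bacterial growth since AddAB block lets phage replicate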). The note with it: E. coli V3065 expressing H. pylori AddAB, at 11.9 µM, stronger effect = higher value, T4 phage with gene 2 nonsense mutations.
Assay [9] is described as follows: reduced OD of phage-infected RecBCD+ V66 E. coli – absorbance, mutant T4 phage, counter-screen for AddAB inhibitor project (AID 488955;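 active means mean inhibition above the mean of solvent-only control wells plus 3 SD, cut at about 4% in these data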;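 further: optical density read after an 18 h incubation at 37 °C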). The note with it: OD growth, at 11.9 µM, stronger effect = higher value.
Assay [10] can be described thus: bacterial growth inhibitors – absorbance, counter-screen for AddAB inhibitor project, confirmation (AID 488956; in the data active means inhibition above about 25%). The note with it: bacterial viability, absorbance (AddAB counterscreen); at 11.9 µM; stronger effect = higher value.
Assay [11] has as its target Sphingosine 1-phosphate receptor 4 (Homo sapiens) (UniProt O95977). Put plainly: blockers of human S1P4 signalling – cell-based, confirmation (AID 1524; in the data active means inhibition above about 30%). The conditions noted are these: S1P4-expressing cell line, antagonist mode, reporter read-out; at 4.98 µM; stronger effect = higher value.
Assay [12] addresses Sphingosine 1-phosphate receptor 1 (Homo sapiens) (UniProt P21453). Put plainly: blockade of human S1P1 receptor – cell-based, counter-screen for S1P4 antagonist project (AID 1564; in the data active means inhibition above about 40%;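 further: receptor stimulated with S1P near its EC80; 0% = agonist stimulated wells and 100% = vehicle only wells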). The conditions noted are these: cell-based S1P1 antagonist counterscreen, at 4.98 µM, stronger effect = higher value.
A short description of assay [13]: suppression of KLF5 promoter-driven luciferase – DLD-1 cells, luminescence, confirmation (AID 1834;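 active means inhibition above a set limit taken from the earlier primary screen, cut at about 63% in these data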;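 further: 0% = DMSO wells and 100% = LY294002 at 200 µM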). The note with it: DLD-1 KLF5 promoter firefly luciferase reporter, at 4 µM, stronger effect = higher value.
Assay [14] can be described thus: IEC-6 intestinal cell killing – luminescence, triplicate, cytotoxicity control for KLF5 inhibitor project (AID 1905; in the data active means inhibition above about 23%;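 further: cells exposed to compounds for 48 hours before viability read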). The note with it: IEC-6 rat intestinal cells, viability luminescence; at 4 µM; stronger effect = higher value.

The structures appear in SMILES notation. This is one part of the list. A number with no mark means an inactive call. Calls of active or inactive are those of the source.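 How the source made its calls, unless noted: active means activation above the mean of solvent-only control wells plus 3 SD, set per campaign (cut at about 130% in these data); inactive means the rest.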

Oxysterols receptor LXR-beta (Homo sapiens), sequence (P55055 whole entry, looked up, the tested form may be a part): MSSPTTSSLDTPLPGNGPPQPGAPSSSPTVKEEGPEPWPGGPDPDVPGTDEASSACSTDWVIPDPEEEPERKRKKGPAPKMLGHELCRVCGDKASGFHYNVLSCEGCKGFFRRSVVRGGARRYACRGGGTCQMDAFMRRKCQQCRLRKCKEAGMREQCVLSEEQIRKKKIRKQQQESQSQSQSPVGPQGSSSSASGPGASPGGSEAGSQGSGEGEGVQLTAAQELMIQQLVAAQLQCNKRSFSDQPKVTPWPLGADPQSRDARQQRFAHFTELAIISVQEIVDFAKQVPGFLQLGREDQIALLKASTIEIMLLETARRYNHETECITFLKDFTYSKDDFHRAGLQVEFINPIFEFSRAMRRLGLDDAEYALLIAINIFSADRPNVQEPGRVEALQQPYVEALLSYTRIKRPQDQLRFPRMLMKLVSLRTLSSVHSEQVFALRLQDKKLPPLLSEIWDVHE
Sphingosine 1-phosphate receptor 4 (Homo sapiens), sequence (O95977 whole entry, looked up): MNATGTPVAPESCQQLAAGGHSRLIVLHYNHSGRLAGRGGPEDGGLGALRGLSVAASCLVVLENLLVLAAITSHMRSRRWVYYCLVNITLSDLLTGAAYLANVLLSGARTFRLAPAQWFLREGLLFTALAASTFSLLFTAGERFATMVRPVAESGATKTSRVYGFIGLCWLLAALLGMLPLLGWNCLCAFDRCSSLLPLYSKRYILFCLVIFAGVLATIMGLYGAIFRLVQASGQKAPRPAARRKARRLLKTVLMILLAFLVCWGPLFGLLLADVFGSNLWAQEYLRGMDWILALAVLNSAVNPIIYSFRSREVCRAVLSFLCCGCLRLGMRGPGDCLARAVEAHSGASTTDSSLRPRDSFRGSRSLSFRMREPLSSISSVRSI
Sphingosine 1-phosphate receptor 1 (Homo sapiens), sequence (P21453 whole entry, looked up): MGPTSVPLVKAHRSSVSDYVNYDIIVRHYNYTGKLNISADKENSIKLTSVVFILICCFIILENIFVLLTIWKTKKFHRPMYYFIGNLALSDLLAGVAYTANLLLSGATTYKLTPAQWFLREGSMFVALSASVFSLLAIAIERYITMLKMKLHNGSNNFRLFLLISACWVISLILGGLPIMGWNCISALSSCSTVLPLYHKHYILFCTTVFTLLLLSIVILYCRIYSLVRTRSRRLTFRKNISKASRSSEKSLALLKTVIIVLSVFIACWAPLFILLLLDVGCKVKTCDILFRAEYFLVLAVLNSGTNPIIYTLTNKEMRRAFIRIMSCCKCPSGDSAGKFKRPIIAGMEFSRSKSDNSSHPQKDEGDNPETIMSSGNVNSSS

Take `Cc1cc(C)c2nc(NC(=O)C3CCCO3)sc2c1` (stereo not drawn): the values for the activation (% of control) in assay [1], in assay [2] and in assay [3] were 209% (active), 138% (active) and 195% (active), respectively. The figures for the activation in assay [4] and in assay [5] were 1.55% and 6.1% (active), respectively.

Regarding `O=C(Nc1ccc(-c2nnc(-c3ccccc3)o2)cc1)C1CCCO1` (stereo not drawn), the activation (% of control) in assay [1] is 207% (active); in [2] it was 122%; in assay [3] it was 123% (active). The activation in [6] is 15.9% (active); in [7] it was 0.9%.

Turning to `CCOc1ccc2nc(C(=O)N3CCCC(C)C3)sc2c1` (stereo not drawn), the activation (% of control) in [1] was 217% (active); in [2], 133%; in assay [3] it was 97.8%. Also, the activation in assay [4] was 1.14%; in assay [5], 4.22%.

On to `CC(=O)Nc1cccc(-c2csc(Nc3cccc(C)n3)n2)c1`, for which the activation (% of control) was 241% (active) in assay [1], 144% (active) in assay [2] and 106% in [3]. Further, the activation in assay [4] was 1.08%; in assay [5], 3.26%; in assay [6], 19% (active); in assay [7], 1.17%.

For the compound `CC(=O)c1sc(NC(=O)c2ccc(C)cc2)nc1C`, the values for the activation (% of control) in assay [1], in assay [2] and in assay [3] were 185% (active), 123% and 94.7%, respectively.

For the compound `O=C(c1cc(-c2cccs2)on1)N1CCCCC1`, the activation (% of control) in assay [1] is 184% (active); in [2] it was 125%; in [3], 105%.

In the case of `Cn1nnc2cc(C(=O)NCCC3=CCCCC3)ccc21`, the values for the activation (% of control) in assay [1], in assay [2] and in assay [3] were 171% (active), 117% and 119% (active), respectively.

Consider `Cc1noc(C)c1/C=N/Nc1ccc2ccccc2n1`, for which the activation (% of control) in [1] was 235% (active); in assay [2], 141% (active); in assay [3] it was 149% (active). In addition, the activation in assay [4] is 1.54%; in assay [5] it was 15.2% (active).

Take `Cc1ccccc1Nc1nc(N)nc(CSc2ccccc2)n1`: the activation (% of control) in assay [1] was 220% (active); in [2], 126%; in [3] it was 127% (active). In addition, the activation in assay [4] was 1.61%; in assay [5], 8.23% (active); in assay [6], 17.7% (active); in [7] it was 0.84%.

By inhibition is commonly meant the relative decrease from the control value, in per cent. On to `CCn1c(/C=C/c2ccc([N+](=O)[O-])o2)nc2ccccc2c1=O`, for which the activation (% of control) in [1] was 125%; in [2], 156% (active); in assay [3] it was 102%. Further, the values for the inhibition in assay [8], in [9] and in [10] were 92.8% (active), 12.8% (active) and 42.1% (active), respectively.

For the compound `COc1ccc(-n2nnnc2-c2nc3ccccc3s2)cc1`, the activation (% of control) in [1] was 214% (active); in assay [2], 117%; in assay [3], 111% (active). Further, the values for the activation in [4] and in assay [5] were 1.88% and 12.8% (active), respectively.

Regarding `CC(=O)c1sc(N/N=C\c2ccc(C)cc2)nc1C`, the activation (% of control) in assay [1] was 191% (active); in assay [2], 143% (active); in assay [3], 107%.

Take `Cc1cccc(NC(=O)Nc2ccc3c(c2)OCO3)n1`: the activation (% of control) in [1] was 192% (active); in [2] it was 133% (active); in [3], 121% (active). For the same compound, the activation in assay [4] is 0.92%; in assay [5], 4.11%; in [6] it was 18.4% (active); in assay [7] it was 0.79%.

In the case of `Cc1ccc(NC(=O)c2csc3c2CCCC3)cc1`, the activation (% of control) in assay [1] was 202% (active); in [2], 140% (active); in assay [3], 111% (active). The activation in assay [4] was 1.06%; in assay [5], 6.25% (active); in assay [6], 17.6% (active); in assay [7], 0.8%.

With `CN(c1ccc(C(=O)NCCC2=CCCCC2)cc1)S(C)(=O)=O`, the activation (% of control) is 177% (active) in assay [1], 124% in assay [2] and 121% (active) in assay [3].

For the compound `Cc1[nH]n(-c2ccccc2)c(=O)c1/C=N/NC(=O)c1ccoc1C`, the activation (% of control) in [1] is 120%; in [2] it was 117%; in assay [3], 108%.

For `Cc1cc2nc(SCCN3CCOCC3)[nH]c2cc1C`, the activation (% of control) in assay [1] was 157% (active); in assay [2], 119%; in assay [3], 121% (active).

`COc1ccc2nc(SCc3ccccc3)nc(C)c2c1`: the figures for the activation (% of control) in assay [1], in [2] and in assay [3] were 231% (active), 141% (active) and 107%, respectively. In addition, the activation in assay [4] is 1.78%; in assay [5], 5.65% (active); in assay [6], 17.7% (active); in assay [7], 1%.

As for `CCC(=O)NC(=Nc1nc2ccccc2s1)NC(=O)CC`, the activation (% of control) in assay [1] was 216% (active); in assay [2] it was 138% (active); in assay [3], 112% (active).

As to `CN(C)c1ccnc2sc(C(=O)c3ccccc3)c(N)c12`, the activation (% of control) in assay [1] is 188% (active); in assay [2], 126%; in assay [3], 109%. Further, the values for the activation in [6] and in assay [7] were 14.2% (active) and 0.47%, respectively.

On to `CCNc1nc(-c2cc3ccccc3o2)cs1`, for which the activation (% of control) was 131% (active) in assay [1], 121% in [2] and 103% in [3]. In addition, the activation is 2.08% in assay [4] and 8.18% (active) in assay [5].

Turning to `CC(C)c1ccc(NC(=O)NC2CCCCC2)cc1`, the activation (% of control) in assay [1] was 191% (active); in [2] it was 128%; in assay [3], 129% (active).

As for `Cc1cccc(N=Nc2c(O)[nH]c3ccc(F)cc23)c1`, the activation (% of control) in [1] is 160% (active); in [2], 135% (active); in [3], 109%.

`COc1ccc(NC(=O)/C(Cl)=C(/Cl)S(=O)Cc2ccc(C)cc2)cn1` (stereo not drawn): the activation (% of control) in [1] was 324% (active); in [2] it was 51.5%; in [3] it was 103%. Further, the inhibition is 121% (active) in [11], 117% (active) in assay [12], 109% (active) in [13] and 87% (active) in assay [14].

On to `c1ccc(Nc2nc(-c3ccncc3)cs2)nc1`, for which the results for the activation (% of control) in assay [1], in [2] and in assay [3] were 243% (active), 126% and 126% (active), respectively. Further, the activation was 1.73% in assay [4], 8.34% (active) in [5], 16.8% (active) in [6] and 0.86% in assay [7].

In the case of `O=C(Nc1ccc(Cl)cn1)c1cnn2cccnc12`, the activation (% of control) was 171% (active) in assay [1], 128% in [2] and 111% (active) in assay [3].

For the origin of these results see PubChem BioAssay.
